ATXN2 expr inh: Primary qHTS for Inhibitors of ATXN expression. AID 1745845, 2022. actives 0.72% (n = 360,000). Potency, µM (titrated, usually from 57 µM), actives largely listed as inhibitors. HEK-293 ATXN2-luciferase reporter, luminescence, 24 h; note: nearly all actives have a fitted effect of over 55% in size
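ATXN2-luciferase reporter cells (luciferase flanked by upstream and downstream ATXN2 gene portions) were treated 24 h at 37 °C with compounds at up to 57 uM. SteadyGlo luminescence gave expression; GF-AFC fluorescence gave viability.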
TGFb SMAD3 inh: qHTS for Inhibitors of TGF-b. HepG2 CAGA-GFP TGF-b/SMAD3 reporter, GFP fluorescence, 18 h; TGF-beta stimulated, 500 pg/mL final. Potency, µM (top dose mostly 46.1 µM), hits mostly inhibitors. actives 1.2% (n = 410,000). AID 588855, 2011; note: nearly all actives have a fitted effect of over 65% in size
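Read-out: total well GFP (ex488/em500-530) summed from mean per-cell fluorescence. Cells: HEPG2 CAGA-GFP, 1% FBS DMEM, 18 h at 37 degrees C with 500 pg/mL final TGF-beta. Unstimulated wells served as the full-inhibition control; stimulated DMSO wells = 0%.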
S2 tox: Viability Counterscreen for Primary qHTS for Inhibitors of ATXN expression | S2 cells (HEK-293 line with an ATXN2-luciferase reporter) viability, CellTiter-Fluor protease fluorescence, 24 h | Potency, µM (titrated, usually from 56.7 µM), usual class: cytotoxic | actives 0.49% (n = 400,000) | AID 651635, 2014; note: nearly all actives have a fitted effect of over 40% in size
HepG2 viability: qHTS for Inhibitors of TGF-b: Cytotox Counterscreen. HepG2 CAGA-GFP viability, ATP luminescence, 18 h. actives 0.76% (n = 410,000). Potency, µM (top dose mostly 46.1 µM), most hits filed as cytotoxic
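CellTiter-Glo luminescence gave cytotoxicity after 18 hours at 37 degrees C. The cells were HepG2 CAGA-GFP in 1% FBS DMEM, stimulated with 500 pg/mL TGF-beta after compound addition. %Activity was normalised to no-cell wells (complete cell-killing) and DMSO (no toxicity), and curves were fitted and classified.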
RORg inh: qHTS for inhibitors of ROR gamma transcriptional activity | Nuclear receptor ROR-gamma (Mus musculus), P51450 | Drosophila S2 Gal4-RORgamma UAS-luciferase reporter, 20 h | Potency, µM (top dose mostly 53.6 µM), hits mostly inhibitors | actives 5.4% (n = 310,000) | AID 2551, 2010; note: nearly all actives have a fitted effect of over 60% in size
Target sequence (P51450 whole entry, looked up, the tested form may be a part): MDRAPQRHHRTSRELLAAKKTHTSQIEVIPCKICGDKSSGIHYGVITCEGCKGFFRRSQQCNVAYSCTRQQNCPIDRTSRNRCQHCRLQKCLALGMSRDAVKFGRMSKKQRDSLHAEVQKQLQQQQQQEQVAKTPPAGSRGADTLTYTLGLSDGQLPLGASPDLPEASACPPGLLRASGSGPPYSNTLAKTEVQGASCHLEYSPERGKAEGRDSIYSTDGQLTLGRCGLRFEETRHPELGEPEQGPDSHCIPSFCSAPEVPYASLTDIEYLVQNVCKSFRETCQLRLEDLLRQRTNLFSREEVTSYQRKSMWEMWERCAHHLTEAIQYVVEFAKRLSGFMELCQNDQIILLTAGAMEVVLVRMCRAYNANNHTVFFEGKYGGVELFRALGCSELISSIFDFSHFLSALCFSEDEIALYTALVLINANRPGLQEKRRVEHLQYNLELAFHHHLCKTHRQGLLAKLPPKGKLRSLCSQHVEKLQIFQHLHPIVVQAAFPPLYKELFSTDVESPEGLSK
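Luminescence from a UAS-regulated Photinus luciferase reporter in stably transfected Drosophila Schneider cells is measured; decreased signal marks ROR gamma inhibition. Fusion expression is induced by 700 uM copper sulfate for 20 hr.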
VP16 counter: VP16 counterscreen qHTS for inhibitors of ROR gamma transcriptional activity; Drosophila S2 Gal4-VP16 UAS-luciferase, luminescence, 20 h; Potency, µM (top dose mostly 53.6 µM), most hits filed as inhibitors; actives 3.5% (n = 310,000); AID 2546, 2010;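 note: Gal4-VP16 expression switched on by copper sulfate through the metallothionein promoter; nearly all actives have a fitted effect of over 50% in size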
Numbers stand for hits; - = inactive; ? = inconclusive; . = not tested or not shown; ! = repeats disagree; [ ] = dose if it differs, or a comment. Sampled rows, rich in hits. Any-hit rate of the full collection: about 6.1%. Calls come from the whole dose curve; as a rule, active = well fitted curve in the direction sought with a large enough effect; inconclusive = small, poorly fitted or top-dose-only effect, or another doubt; inactive = no such curve, though single readings can be large; an effect the other way counts as inactive or inconclusive.

SMILES	ATXN2 expr inh	TGFb SMAD3 inh	S2 tox	HepG2 viability	RORg inh	VP16 counter
O=C(Cn1c(=O)nc(-c2ccccc2)c2ccccc21)Nc1ccc(Cl)c(C(F)(F)F)c1	.	-	.	-	.	.
FC(F)(F)c1nnc2c(Sc3ccccn3)nc3ccccc3n12	-	?	?	-	10µM	20µM
COc1ccc(NC(=O)COCc2cc(-c3ccco3)on2)cc1Cl	.	-	.	-	.	.
c1ccc(Cc2nnc(Sc3ccccc3)c3ccccc23)cc1	-	?	-	20µM	-	?
CN1CC(=O)NC1=NC(=O)c1cc(F)c(F)cc1Cl	-	-	-	-	10µM	?
O=C1NC(=O)C2(CCc3ccccc32)N1 (configuration not stated)	-	-	-	-	-	-
CCn1cc(C2=NC(C(C)C)CO2)c2ccccc21 (configuration not stated)	-	-	-	-	10µM	?
Cc1ccc(CN2CCC(CNc3ncnc4onc(-c5ccc(F)cc5)c34)CC2)cc1	-	-	?	-	.	.
O=C(Nc1nc2c(s1)CCCC2)c1ccc(N2C(=O)CCC2=O)cc1	-	-	-	-	?	-
COc1ccc2c(c1)c1ccc3c(c1n2C)C(=O)C=CC3=O	.	?	-	-	22.4µM	12.6µM
COc1ccc(C2NC(=S)N3C(c4ccc(OC)c(OC)c4)NC(=S)N23)cc1OC (configuration not stated)	.	.	-	.	.	.
CC1CCC2C(=O)N(c3ccc(C(=O)Oc4cccc5cccnc45)cc3)C(=O)C2C1 (configuration not stated)	-	-	.	-	6.3µM	3.2µM
CCCCN(CCCNC(=O)CN1N=C(c2ccc(C)cc2)CCC1=O)c1ccccc1	.	13µM	.	-	.	.
COc1c(Br)cc(Br)cc1/C=N/NC(=O)c1ccncc1	-	-	-	-	14.1µM	-
Cc1ccc2cccc(NC(=S)NC(=O)c3ccn(C)n3)c2n1	-	-	-	-	5µM	5.6µM
Cc1nc2ccc(NC(=O)c3cccs3)cc2c(=O)n1Cc1ccc(Cl)cc1	14.1µM	?	?	-	?	-[0.365 µM]
COCCOCC(OC)OC	-	.	-	.	.	.
CCOC(=O)C1=CN(Cc2cccc(F)c2)S(=O)(=O)NC1c1ccc(F)c(Cl)c1 (configuration not stated)	?	15.8µM	-	-	.	.
COc1ccc2c(c1)c1c(c(=O)n(-c3cccc(C)c3)c(=O)n1CC(=O)NCCC1=CCCCC1)n2C	-	-	?	-	.	.
CCC(=O)Nc1ccc(/C(C)=N/NC(=O)c2c(-c3ccccc3Cl)noc2C)cc1	-	-	-	-	-	-
CN(C)CCNC(=O)c1cc2c(s1)-c1ccc(Cl)cc1SC2	.	11µM	?	11µM	10µM	?
Clc1nc2ccccc2cc1/C=N/Nc1nc2ccccc2[nH]1	-	-	-	-	-[10 µM]	-
CCn1c(-c2ccc([N+](=O)[O-])cc2)n[nH]c1=S	-	-	-	-	11.2µM	-
COc1ccc(NC(=O)CCSc2nc(-c3ccco3)cc(C(F)(F)F)n2)cc1OC	-	-	-	-	.	.
Cc1ccc(O)c(CNc2nc3ccccc3n2C(C)C)c1	-	?	-	-	-	-
SMILES	ATXN2 expr inh	TGFb SMAD3 inh	S2 tox	HepG2 viability	RORg inh	VP16 counter
CC(=O)Nc1ccc(/C=C/c2ccncc2)cc1	.	-	.	-	.	.
Cc1ccccc1NS(=O)(=O)c1nnc(NC(=O)c2ccco2)s1	.	-	.	-	.	.
O=C(CSc1ncnc2c1nnn2Cc1ccccc1F)NCC1CCCO1 (configuration not stated)	-	?	-	-	13µM	-
O=C(NCc1ccccc1)c1ccc(CNS(=O)(=O)c2ccc(Br)cc2)cc1	-	-	-	-	.	.
COCCCNC(=S)Nc1ccc(OC(F)F)cc1C	-	-	-	-	11µM	-
CCN(CC(=O)NC(C)(C)C)C(=O)COc1c(Cl)cc(Cl)c2ccc(C)nc12	.	?	?	-	1.3µM	3.2µM
Cc1ccc(NS(=O)(=O)c2ccc3c(c2)[C@H]2C=CC[C@H]2[C@@H](c2ccc(F)cc2)N3)cc1C	-	8.9µM	-	-	.	.
COc1ccc(/C=N/Nc2nccnc2Cl)c(OC)c1	-	-	-	-	?	?
CCc1ccc(Cn2nnc(C(=O)Nc3ccc(C)cc3)c2N)cc1	-	-	-	-	.	.
CCn1nnc2sc3c(c2c1=O)CCC(C)C3 (configuration not stated)	-	-	-	-	-	-
O=C(CN1C(=O)C2(SCC(=O)N2c2cccc(Cl)c2)c2ccccc21)NCCc1ccccc1 (configuration not stated)	?	11.2µM	-	-	.	.
COc1ccc(OC)c2c1C(=O)c1ccccc1C2=O	-	-	-	-	-	-
CC[C@H](C)[C@@H]1O[C@]2(CC[C@@H]1C)C[C@H]1C[C@H](CC=C(C)[C@@H](O[C@@H]3C[C@H](OC)[C@H](O[C@@H]4C[C@H](OC)[C@H](O)[C@H](C)O4)[C@H](C)O3)[C@@H](C)C=CC=C3CO[C@@H]4[C@@H](O)C(C)=C[C@@H](C(=O)O1)[C@]34O)O2	.	.	?	.	-	-
COC(=O)CC(N)c1ccc(Br)cc1 (configuration not stated)	-	-	-	-	-	-
CC(C)NC(=S)N/N=C1\CCCCc2ccccc21	.	?	-	-	0.79µM	2µM
O=C(NC(=S)Nc1ccc2oc(=O)ccc2c1)c1cccc(Cl)c1	-	-	-	-	2.8µM	-
CCN(Cc1ccccc1)S(=O)(=O)c1ccc(N2CCCCS2(=O)=O)cc1	-	-	-	-	.	.
Cc1ccc(OCC(=O)Nc2ccc3nc(SCCOc4ccccc4)sc3c2)cc1	-	-	-	-	.	.
COc1cccc(-n2ccn(CC(=O)c3ccc(F)cc3)c(=O)c2=O)c1	.	?	.	-	.	.
COc1ccccc1Cn1c(=S)[nH]c2ccccc2c1=O	-	-	-	-	10µM	14.1µM
Cc1cc(C(=O)Nc2nc3c(s2)CCCC3)cs1	-	-	-	-	?	6.3µM
Cc1cccc(C(=O)Oc2c(Sc3ccccc3)c(C)nn2C(C)(C)C)c1	-	?	-	-	.	.
Cc1cccc(CSC(Nc2ccc(F)cc2)=C(C#N)C#N)c1	?	5µM	-	-	?	?
CC1CCN(S(=O)(=O)c2ccc3nc(Nc4ccc(C#N)cc4)ccc3c2)CC1	-	10µM	?	-	.	.
CCOCCCNC(=O)C1CCN(c2nc3ccc(C)cc3[nH]2)CC1	.	-	.	-	.	.
O=C(/C=C/c1ccco1)NC(=S)Nc1cccc(-c2nc3ccccc3o2)c1	-	?	-	-	2.2µM	13µM
CCCCOc1cccc(C(=O)Nc2ccc(NC(=O)c3cccs3)cc2)c1	?	-	18µM	-	?	0.1µM
Cc1ccc2[nH]c(O)c(N=Nc3nc4ccccc4s3)c2c1	?	-	13µM	-	2.8µM	-
